Reference: PubChem BioAssay (NCI)
This is part of a sample that, as a whole, favours compounds with a hit. Of some 83,000 tested, about 20% had one in any assay.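 The test compound was applied at a single concentration to cells in 96-well plates for 48 hours, and percent growth was recorded.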 Activity calls are given as the source filed them. Rule for the calls: active = growth percent below 10; inactive = the rest.

How the values were obtained:
Experiment in all cases: NCI-60 one-dose screen, 48 h (100 = growth as untreated, 0 = no growth, -100 = all killed)
Conditions in all cases: 10 µM unless noted
NCI-H23 lung = test system: NCI-H23 lung
NCI-H226 lung = test system: NCI-H226 lung
NCI-H322M lung = test system: NCI-H322M lung
HOP-62 NSCLC = test system: HOP-62 NSCLC
NCI-H460 lung = test system: NCI-H460 lung
HOP-92 NSCLC = test system: HOP-92 NSCLC
NCI-H522 lung = test system: NCI-H522 lung
786-0 renal = test system: 786-0 renal
COLO 205 colon = test system: COLO 205 colon
A549/ATCC NSCLC = test system: A549/ATCC NSCLC

Measured: growth

O=C(/C=C/c1ccc(B(O)O)cc1)/C=C/c1ccc(B(O)O)cc1
inactive: NCI-H23 lung 62.4% | NCI-H226 lung 78.1% | NCI-H322M lung 80.9% | HOP-62 NSCLC 105% | NCI-H460 lung 57.5% | HOP-92 NSCLC 82.6% | NCI-H522 lung 72.4% | COLO 205 colon 36.8%
active: 786-0 renal -72.5%

C/C(=C(/c1ccc(O)cc1)c1ccc(OCCN2CCCC2)cc1)c1ccccc1
active: COLO 205 colon -56.4%
inactive: NCI-H23 lung 68.1% | NCI-H226 lung 82.9% | NCI-H322M lung 75.8% | HOP-62 NSCLC 70.3% | NCI-H460 lung 24.7% | HOP-92 NSCLC 30% | NCI-H522 lung 49.8% | 786-0 renal 57.1%

CC(=O)Oc1cc2cnc3c4cc(OC(C)=O)c(OC(C)=O)cc4ccc3c2cc1OC(C)=O
inactive: NCI-H23 lung 25.4% | NCI-H226 lung 36.4% | HOP-62 NSCLC 28.7% | HOP-92 NSCLC 18.6% | 786-0 renal 18.9% | COLO 205 colon 78%
active: NCI-H322M lung 5.6% | NCI-H460 lung 9.99% | NCI-H522 lung -28.8%

CC(=O)C1=C(O)C=C2Oc3c(C(=O)/C=C/c4cc(Cl)cc(Cl)c4)c(O)c(C)c(O)c3[C@]2(C)C1=O
active: NCI-H23 lung -42% | NCI-H226 lung -41.1% | NCI-H322M lung -28.9% | HOP-62 NSCLC -42.5% | NCI-H460 lung -5.02% | HOP-92 NSCLC -22% | NCI-H522 lung -52.2% | 786-0 renal -34.9% | COLO 205 colon -70.3%

CC(C)[C@@H]1CC[C@]2(C(=O)NCCCCN=C(N)N)CC[C@]3(C)[C@H](CC[C@@H]4[C@@]5(C)CCC(=O)C(C)(C)[C@@H]5CC[C@]43C)[C@@H]12
active: COLO 205 colon 2.37%
inactive: NCI-H23 lung 69.3% | NCI-H226 lung 84.1% | NCI-H322M lung 73.8% | HOP-62 NSCLC 72.6% | NCI-H460 lung 58.9% | HOP-92 NSCLC 57.6% | NCI-H522 lung 19.5% | 786-0 renal 70.7%

CCCCNP1(NCCCC)=NP(NCCCC)(NCCCC)=NP(NCCCC)(NCCCC)=NP(NCCCC)(NCCCC)=N1
active: NCI-H23 lung -49.6% | NCI-H322M lung 9.1% | NCI-H460 lung -8.78% | HOP-92 NSCLC -24.3% | NCI-H522 lung 7.68% | 786-0 renal -6.24% | COLO 205 colon -26.2%
inactive: NCI-H226 lung 22.4% | HOP-62 NSCLC 10.2%

O=C(CN1CCOCC1)Nc1ccc(Cn2nnc3c2C(=O)c2nnn(Cc4ccc(NC(=O)CN5CCOCC5)cc4)c2C3=O)cc1
inactive: 786-0 renal 12.1%
active: NCI-H23 lung -21.1% | NCI-H226 lung -27.4% | NCI-H322M lung -3.02% | HOP-62 NSCLC -38.6% | NCI-H460 lung 5.66% | HOP-92 NSCLC -36.9% | NCI-H522 lung -43% | COLO 205 colon -83.9%

CC(C)C1=C[C@@]23CC[C@@H]4[C@](C)(CCC[C@@]4(C)C(=O)OCC#CCN4CCCC4)[C@H]2C[C@@H]1[C@H]1C(=O)OC(=O)[C@H]13
inactive: NCI-H23 lung 94.9% | NCI-H226 lung 96.1% | NCI-H322M lung 88.5% | HOP-62 NSCLC 91.9% | NCI-H460 lung 103% | HOP-92 NSCLC 94.1% | NCI-H522 lung 78.7% | 786-0 renal 103% | COLO 205 colon 111%

C/C(=C(/c1ccc(O)cc1)c1ccc(OCCN(C)C)cc1)c1ccccc1
inactive: NCI-H23 lung 81.9% | NCI-H226 lung 89.4% | NCI-H322M lung 77% | HOP-62 NSCLC 79.8% | NCI-H460 lung 93.7% | HOP-92 NSCLC 54.9% | NCI-H522 lung 71.8% | 786-0 renal 89.5% | COLO 205 colon 63.8%

COCCCNc1nc(NC(=O)c2ccc(F)cc2C)cc(-c2cccnc2)n1
inactive: NCI-H23 lung 107% | NCI-H226 lung 89.1% | NCI-H322M lung 102% | HOP-62 NSCLC 99.4% | NCI-H460 lung 102% | HOP-92 NSCLC 67% | NCI-H522 lung 78.6% | 786-0 renal 98.4% | COLO 205 colon 111%

O=C(O)c1cccnc1Br
inactive: NCI-H23 lung 98.1% | NCI-H226 lung 99.8% | NCI-H322M lung 112% | HOP-62 NSCLC 96.2% | NCI-H460 lung 113% | HOP-92 NSCLC 115% | NCI-H522 lung 84.8% | 786-0 renal 90.2% | COLO 205 colon 115%

C=C1CC2(OC1=O)C(=O)Nc1ccccc12 (stereo unspecified)
inactive: NCI-H23 lung 67.7% | NCI-H226 lung 72.9% | NCI-H322M lung 93.8% | HOP-62 NSCLC 108% | NCI-H460 lung 77.8% | 786-0 renal 76.2% | COLO 205 colon 10.3%
active: HOP-92 NSCLC 9.19% | NCI-H522 lung -45.7%

COc1cc2c(c(OC)c1OC)-c1ccc(N=NC(N)=S)c(=O)cc1[C@@H](NC(C)=O)CC2
active: NCI-H23 lung 1.29% | HOP-62 NSCLC 7.96% | NCI-H460 lung 3.1% | NCI-H522 lung -59.8% | 786-0 renal 9.81% | COLO 205 colon -73.6%
inactive: NCI-H226 lung 41.8% | NCI-H322M lung 36.5% | HOP-92 NSCLC 69.6%

O=C(/C=C/c1ccc(Cl)cc1)c1ccc(O)c(CN2CCN(c3cc4c(cc3F)c(=O)c(C(=O)O)cn4C3CC3)CC2)c1
inactive: NCI-H23 lung 51.7% | NCI-H226 lung 67.3% | NCI-H322M lung 72.8% | HOP-62 NSCLC 49.8% | NCI-H460 lung 70.7% | HOP-92 NSCLC 40.8% | NCI-H522 lung 45.2% | 786-0 renal 55.1% | COLO 205 colon 136%

CNC(=O)c1cc(Oc2ccc3nc(NC(=O)Nc4ccc(N5CCC(N(C)C)CC5)cc4)sc3c2)ccn1
inactive: NCI-H23 lung 88.1% | NCI-H226 lung 94.9% | NCI-H322M lung 88.9% | HOP-62 NSCLC 93.5% | NCI-H460 lung 81.6% | HOP-92 NSCLC 74.7% | NCI-H522 lung 117% | A549/ATCC NSCLC 79.8% | COLO 205 colon 80%

COc1ccc(-c2cc(=O)[nH]c3c(OC)c4ccccc4c(OC)c23)cc1
inactive: NCI-H23 lung 19.2% | NCI-H226 lung 39.9% | NCI-H322M lung 41.8% | HOP-62 NSCLC 36.8% | HOP-92 NSCLC 73.9% | 786-0 renal 34.5%
active: NCI-H460 lung 8.71% | NCI-H522 lung -17.2% | COLO 205 colon -58.8%

COc1cc(C(=O)/C=C/c2c(C)n([O-])c3ccc(C)cc3[n+]2=O)cc(OC)c1OC
inactive: NCI-H23 lung 42.2% | NCI-H226 lung 72.7% | NCI-H322M lung 97.9% | HOP-62 NSCLC 102% | NCI-H460 lung 88.4% | HOP-92 NSCLC 64.5% | 786-0 renal 74%
active: NCI-H522 lung -81.8% | COLO 205 colon -36.6%

COc1ncc(-c2ccc3ncnc(Nc4cccc(Cl)c4)c3c2)cc1NS(C)(=O)=O
active: NCI-H322M lung -6.97% | HOP-92 NSCLC -14.7%
inactive: NCI-H23 lung 37.4% | NCI-H226 lung 47.2% | HOP-62 NSCLC 56.6% | NCI-H460 lung 28.3% | NCI-H522 lung 33.3% | 786-0 renal 46.2% | COLO 205 colon 41.5%

CCCN(CCC)CN(CCC)CCC
inactive: NCI-H23 lung 96.5% | NCI-H226 lung 95.3% | NCI-H322M lung 97.6% | HOP-62 NSCLC 113% | NCI-H460 lung 107% | HOP-92 NSCLC 91.8% | NCI-H522 lung 101% | 786-0 renal 94.8% | COLO 205 colon 116%

Oc1ccccc1N=Cc1c(O)ccc2ccccc12
inactive: NCI-H23 lung 88.2% | NCI-H226 lung 87.3% | NCI-H322M lung 82.6% | HOP-62 NSCLC 83.7% | NCI-H460 lung 81.3% | HOP-92 NSCLC 58.3% | NCI-H522 lung 81% | 786-0 renal 86.2% | COLO 205 colon 108%

CSc1[nH]c2ncnc(N)c2c1C#N
inactive: NCI-H23 lung 91.4% | NCI-H226 lung 73.6% | HOP-62 NSCLC 94.9% | NCI-H460 lung 99.6% | HOP-92 NSCLC 118% | NCI-H522 lung 82.6% | A549/ATCC NSCLC 101% | 786-0 renal 99.7% | COLO 205 colon 117%

COc1ccc(-n2c(C)nc3c(c(C)nn3-c3ccccc3)c2=O)cc1
inactive: NCI-H23 lung 18.4% | NCI-H226 lung 51.3% | HOP-62 NSCLC 34.4% | HOP-92 NSCLC 27.6% | A549/ATCC NSCLC 16.3% | 786-0 renal 27.4%
active: NCI-H460 lung 3.74% | NCI-H522 lung -14% | COLO 205 colon -45.6%

COC(=O)C12C3C(=O)N(c4ccc(OC)cc4)C(=O)C3C(c3cn(-c4ccccc4)nc3C)N1[C@H](c1cn(-c3ccccc3)nc1C)[C@@H]1C(=O)N(c3ccc(OC)cc3)C(=O)[C@@H]12 (stereo partly specified)
inactive: NCI-H23 lung 103% | NCI-H226 lung 99.7% | HOP-62 NSCLC 116% | NCI-H460 lung 99.8% | HOP-92 NSCLC 97.4% | NCI-H522 lung 91.2% | A549/ATCC NSCLC 100% | 786-0 renal 102% | COLO 205 colon 112%

NS(=O)(=O)N(c1cc(C(F)(F)F)cc(C(F)(F)F)c1)C1CCN(Cc2ccc(F)cc2)CC1
inactive: NCI-H23 lung 55.5% | NCI-H226 lung 69.3% | HOP-62 NSCLC 77.3% | NCI-H460 lung 58.4% | HOP-92 NSCLC 34.9% | NCI-H522 lung 43.2% | A549/ATCC NSCLC 66.5% | 786-0 renal 55.5%
active: COLO 205 colon -62.7%

Clc1cccc(Nc2nc(Nc3cnc4ccccc4c3)c3[nH]cnc3n2)c1
active: HOP-92 NSCLC 7.57%
inactive: NCI-H23 lung 84.3% | NCI-H226 lung 72.3% | HOP-62 NSCLC 59.9% | NCI-H460 lung 61.1% | NCI-H522 lung 61.9% | A549/ATCC NSCLC 74.4% | 786-0 renal 109% | COLO 205 colon 79.8%

CCOC(=O)Cc1cnn(C)c1NC(=O)c1ccc(Cl)cc1NC(C)=O
inactive: NCI-H23 lung 104% | NCI-H226 lung 98.6% | HOP-62 NSCLC 96.4% | NCI-H460 lung 119% | HOP-92 NSCLC 91.4% | NCI-H522 lung 95.4% | A549/ATCC NSCLC 103% | 786-0 renal 98.4% | COLO 205 colon 110%

C=C(C[n+]1ccccc1)[C@@H]1CC[C@]2(C(=O)OC)CC[C@]3(C)[C@H](CC[C@@H]4[C@@]5(C)CC[C@H](O)C(C)(C)[C@@H]5CC[C@]43C)[C@@H]12
inactive: NCI-H23 lung 97.4% | NCI-H226 lung 89.5% | HOP-62 NSCLC 93.5% | NCI-H460 lung 105% | HOP-92 NSCLC 82.9% | NCI-H522 lung 78% | A549/ATCC NSCLC 105% | 786-0 renal 102% | COLO 205 colon 102%

Cn1c(=O)c2[nH]c(C(O)C(O)C(O)C(O)CO)nc2n(C)c1=O (stereo unspecified)
inactive: NCI-H23 lung 100% | NCI-H226 lung 95.1% | HOP-62 NSCLC 96% | NCI-H460 lung 107% | HOP-92 NSCLC 109% | NCI-H522 lung 86.7% | A549/ATCC NSCLC 88.7% | 786-0 renal 107% | COLO 205 colon 103%

COc1ccc(-c2cc(NC(=O)Nc3ccc(O)cc3)no2)cc1
inactive: NCI-H23 lung 89.5% | NCI-H226 lung 84.2% | HOP-62 NSCLC 88.5% | NCI-H460 lung 86.2% | HOP-92 NSCLC 94% | NCI-H522 lung 44.8% | A549/ATCC NSCLC 67.6% | 786-0 renal 77.3% | COLO 205 colon 105%
